This passage reports outcome and activation results from PubChem BioAssay.

For part of these data: Entries with a potency or affinity are not part of this list. Activity calls are given as the source filed them.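 How the source made its calls, unless noted: active means primary screen inhibitor hit that blocks the TRPC4 channel at some tested dose, yielding a dose curve; inactive means the rest.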

Assay [1] relates to TRPC4 beta (transient receptor potential cation channel C4), mouse. As to the kind of experiment: activators of mouse TRPC4 channel, confirmation, cell-based, Fluo4 calcium, HEK293 TRPC4beta/mu-opioid, duplicates, 10 µM (AID 2426;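 active means fluorescence ratio normalized to control raised more than 50% in primary screen plus both repeat runs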;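 on activation: percent rise of integrated ratio over buffer wells lacking compound which define 0%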). Conditions: Fluo4 calcium fluorescence, at 10 µM; stronger effect = higher value.
The test system of assay [2] is transient receptor potential cation channel C4 beta (TRPC4), mouse. As to the kind of experiment: activators of mouse TRPC4 channel, confirmation, cell-based, second round, Fluo4, HEK293 TRPC4beta/mu-opioid, 1 µM (AID 2461;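 active means primary screen active and over 50% activation in each of two duplicate runs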;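 on activation: 0% = wells without test compound as baseline of integrated fluorescence ratio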). Conditions: Fluo4 calcium fluorescence, at 1 µM; stronger effect = higher value.
Assay [3] concerns TRPC4 (transient receptor potential cation channel C4 beta), mouse. As to the kind of experiment: positive allosteric modulators of mouse TRPC4, confirmation, cell-based, second round, Fluo-4, HEK293 TRPC4beta/mu-opioid, 1 µM (AID 2554;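 active means primary screen hit whose fluorescence ratio, in both repeats, exceeds the weak agonist control mean by 3 SD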). Conditions: DAMGO EC20, Fluo-4 calcium flux, at 1 µM; stronger effect = higher value. In general terms: Calcium flux is commonly read through the fluorescence of an indicator in the cells.

In assay [4] the test system is TRPC4 beta (transient receptor potential cation channel C4), mouse. As to the kind of experiment: positive allosteric modulators of mouse TRPC4, confirmation, cell-based, Fluo-4, HEK293 TRPC4beta/mu-opioid (AID 2555;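 active means primary screen hit whose calcium fluorescence ratio, in both repeats, exceeds the weak agonist control mean by 3 SD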). The conditions noted are these: DAMGO EC20, Fluo-4 calcium flux, at 10 µM; stronger effect = higher value.
The target in assay [5] is Short transient receptor potential channel 4 (Mus musculus) (UniProt Q9QUQ5). Description: inhibitors of mouse TRPC4 channel, confirmation, cell-based, Fluo4, HEK293 TRPC4beta/mu-opioid (AID 2636;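 active means calcium signal cut by more than 3 SD below the full-agonist control yet still positive, in both repeats and the earlier primary screen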). The conditions noted are these: DAMGO, Fluo4 calcium flux, at 10 µM; stronger effect = higher value.
Chain of Short transient receptor potential channel 4 (Mus musculus) (Q9QUQ5 whole entry, looked up): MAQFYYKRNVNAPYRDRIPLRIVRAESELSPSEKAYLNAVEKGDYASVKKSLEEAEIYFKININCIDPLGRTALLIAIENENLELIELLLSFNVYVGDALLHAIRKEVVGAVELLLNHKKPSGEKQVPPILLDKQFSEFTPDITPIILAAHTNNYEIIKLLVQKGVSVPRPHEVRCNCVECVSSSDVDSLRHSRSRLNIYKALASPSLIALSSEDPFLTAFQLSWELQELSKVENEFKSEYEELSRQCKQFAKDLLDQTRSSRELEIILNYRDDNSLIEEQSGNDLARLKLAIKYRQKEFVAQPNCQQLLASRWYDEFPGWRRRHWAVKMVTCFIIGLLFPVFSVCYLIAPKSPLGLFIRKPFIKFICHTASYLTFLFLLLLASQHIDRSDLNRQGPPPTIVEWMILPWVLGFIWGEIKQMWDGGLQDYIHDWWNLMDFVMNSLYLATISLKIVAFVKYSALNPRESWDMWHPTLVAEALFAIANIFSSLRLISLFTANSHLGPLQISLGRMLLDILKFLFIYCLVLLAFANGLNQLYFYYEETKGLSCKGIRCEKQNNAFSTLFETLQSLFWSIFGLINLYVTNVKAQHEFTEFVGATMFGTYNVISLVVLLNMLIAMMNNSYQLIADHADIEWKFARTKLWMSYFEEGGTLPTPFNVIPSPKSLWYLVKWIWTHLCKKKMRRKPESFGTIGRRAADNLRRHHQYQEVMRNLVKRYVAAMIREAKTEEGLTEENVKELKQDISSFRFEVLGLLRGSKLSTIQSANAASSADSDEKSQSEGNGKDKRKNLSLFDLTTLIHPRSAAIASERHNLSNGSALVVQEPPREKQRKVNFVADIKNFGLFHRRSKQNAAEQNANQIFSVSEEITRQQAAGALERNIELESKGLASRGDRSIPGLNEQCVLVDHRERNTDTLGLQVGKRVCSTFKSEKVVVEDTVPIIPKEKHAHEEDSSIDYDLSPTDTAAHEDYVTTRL
The target is the same in assay [6]. Description: inhibitors of mouse TRPC4 channel, confirmation, cell-based, second round, Fluo4, HEK293 TRPC4beta/mu-opioid, 1 µM (AID 2637;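 active means calcium signal ratio cut to more than 3 SD under the fully stimulated control mean yet still positive, in both repeats and the primary screen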). Conditions: Fluo4 calcium flux, DAMGO, at 1 µM; stronger effect = higher value.
Assay [7] shares this target. As to the kind of experiment: TRPC4 positive allosteric modulators, dose response, cell-based, HEK293 TRPC4/mu-opioid, Fluo-4 calcium, EC20 DAMGO (AID 434941;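 active means earlier screen potentiator hit that boosts the TRPC4 ion channel at some dose, with a dose response; inactive means no potentiation, no dose response, or not a prior hit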;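 further: calcium entry triggered by an EC20 dose of DAMGO at the co-expressed mu-opioid receptor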).
For assay [8] the target is unchanged. Description: mouse TRPC4 channel inhibitors, dose response, cell-based, HEK293 TRPC4/mu-opioid, Fluo-4 calcium (AID 434942).
Assay [9] deals with Short transient receptor potential channel 6 (Mus musculus) (UniProt Q61143). Description: inhibition of mouse TRPC6 channel, confirmation, selectivity assay for TRPC4 inhibitor project, cell-based, HEK293, membrane potential dye, duplicate (AID 434948;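 active means active in primary screen and both duplicates, each dropping signal beyond three positive-control SD with fluorescence still positive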). The conditions noted are these: HEK293 TRPC6, membrane potential dye fluorescence, at 10 µM, stimulated with maximal-effect acetylcholine; stronger effect = higher value.
Chain of Short transient receptor potential channel 6 (Mus musculus) (Q61143 whole entry, looked up): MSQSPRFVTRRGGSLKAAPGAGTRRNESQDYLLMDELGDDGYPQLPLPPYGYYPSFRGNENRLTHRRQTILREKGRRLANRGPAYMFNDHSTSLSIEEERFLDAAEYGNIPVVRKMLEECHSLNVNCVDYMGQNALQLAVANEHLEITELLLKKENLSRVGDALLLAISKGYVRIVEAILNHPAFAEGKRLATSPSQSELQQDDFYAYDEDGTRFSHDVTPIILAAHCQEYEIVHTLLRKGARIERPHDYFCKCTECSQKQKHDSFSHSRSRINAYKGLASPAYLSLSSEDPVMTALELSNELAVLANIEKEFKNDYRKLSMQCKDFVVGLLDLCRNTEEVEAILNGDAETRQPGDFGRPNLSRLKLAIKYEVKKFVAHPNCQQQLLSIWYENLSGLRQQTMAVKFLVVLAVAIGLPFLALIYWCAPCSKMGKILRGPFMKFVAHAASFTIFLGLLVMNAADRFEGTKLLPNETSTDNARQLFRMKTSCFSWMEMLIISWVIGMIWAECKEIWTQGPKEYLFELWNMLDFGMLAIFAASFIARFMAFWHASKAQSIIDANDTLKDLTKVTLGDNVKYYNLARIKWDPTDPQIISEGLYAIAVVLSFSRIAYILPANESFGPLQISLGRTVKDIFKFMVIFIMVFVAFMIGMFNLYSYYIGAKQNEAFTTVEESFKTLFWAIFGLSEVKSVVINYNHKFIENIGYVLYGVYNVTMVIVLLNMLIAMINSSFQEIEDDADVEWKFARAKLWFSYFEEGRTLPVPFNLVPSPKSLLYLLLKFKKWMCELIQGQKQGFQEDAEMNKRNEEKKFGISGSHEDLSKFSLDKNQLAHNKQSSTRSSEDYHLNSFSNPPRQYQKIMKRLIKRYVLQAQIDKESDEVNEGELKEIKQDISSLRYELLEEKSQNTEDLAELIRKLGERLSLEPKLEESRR

The target is the same in assay [10]. As to the kind of experiment: activation of mouse TRPC6 channel, confirmation, selectivity assay for TRPC4 activator project, cell-based, HEK293, membrane potential dye, duplicate (AID 434950;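 active means membrane potential signal rise above negative control mean plus 3 SD in both duplicates, also active in the earlier TRPC4 screen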;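 on activation: 0% = buffer only wells and 100% = acetylcholine maximal-effect wells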). Conditions: HEK293 TRPC6, membrane potential fluorescence, at 10 µM; stronger effect = higher value.
For assay [11] the target is unchanged. Description: TRPC6 potentiation by TRPC4 potentiator hits, confirmation, selectivity assay for TRPC4 potentiator project, HEK293 cells, membrane potential dye, duplicate (AID 434952;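 active means compound raising the membrane signal above positive-control mean plus 3 SD in both repeats, and a primary screen hit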). The conditions noted are these: HEK293 TRPC6, membrane potential dye fluorescence, at 10 µM, maximal acetylcholine added after compound; stronger effect = higher value.
The target of assay [12] is Short transient receptor potential channel 4 (Mus musculus) (UniProt Q9QUQ5). As to the kind of experiment: calcium flux activators in TRPC4/5HT1a cells, counter-screen for TRPC4 activator project, cell-based, second counter screen, HEK293 TRPC4/5HT1a, Fluo-4 (AID 434977;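 active means calcium signal rise above buffer-control mean plus 5 SD in both duplicates, and also a hit in the primary screen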;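 on activation: plate controls were assay buffer for no effect and maximal serotonin response for full effect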). The conditions noted are these: Fluo-4 calcium flux, at 10 µM; stronger effect = higher value.
A short description of assay [13]: calcium flux inhibitors in TRPC4/5HT1a cells, confirmation, counter-screen for TRPC4 inhibitor project, cell-based, second counter screen, HEK293 TRPC4/5HT1a, Fluo-4 (AID 434978;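 active means primary screen active whose calcium signal fell more than 3 SD beyond the full-serotonin control mean in both duplicate plates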;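 further: serotonin given first at submaximal then at maximal dose after compound preincubation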). Conditions: Fluo-4 calcium flux, at 10 µM, serotonin added to trigger calcium flux; stronger effect = higher value.
Assay [14] concerns TRPC4 (mouse), co-expressed with 5HT1a in HEK293. As to the kind of experiment: calcium flux potentiators in TRPC4/5HT1a cells, confirmation, counter-screen for TRPC4 potentiator project, cell-based, second counter screen, HEK293 TRPC4/5HT1a, Fluo-4 (AID 434979;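 active means signal rise over 3 SD above mean of control wells given weak agonist, in both repeats and first screen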). The conditions noted are these: Fluo-4 calcium flux, at 10 µM, serotonin added at its EC20 dose; stronger effect = higher value.

The nature of assay [15]: calcium flux activation in mu-opioid HEK293 cells, confirmation, counter-screen for TRPC4 activator project, cell-based, HEK293 mu-opioid receptor line (AID 449723;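 active means hit in primary screen, with calcium signal over 5 SD above buffer well mean in both duplicates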;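 further: counter screen cells carry the mu-opioid receptor alone and lack TRPC4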). Conditions: Fluo-4 calcium fluorescence, at 10 µM; stronger effect = higher value.
The nature of assay [16]: calcium flux enhancement in mu-opioid HEK293 cells, confirmation, counter-screen for TRPC4 allosteric potentiator project, cell-based, HEK293 mu-opioid receptor line (AID 449724;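 active means calcium signal rise more than 3 SD above the low-dose agonist control mean, in both duplicate plates and the primary screen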;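 further: HEK293 cells carrying mu-opioid receptor only with no TRPC4 channel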). Conditions: Fluo-4 calcium flux, at 10 µM, compound added before EC20 DAMGO stimulus; stronger effect = higher value.

As to `Cc1c(Cl)cccc1NC(=S)NCC(c1cccnc1)N(C)C` (stereo not given), the outcome in assay [1], in assay [3], in assay [4], in assay [5], in [6] and in assay [7] was inactive. Besides, the result in [8], in assay [9], in [11], in assay [12], in [13] and in assay [14] was inactive. Also, the outcome in [15] and in assay [16] was inactive. The activation in [2] was 103% (active); in assay [10] it was 47.5% (active).
As to `CN(C)CCCN(C(=O)c1ccc(S(=O)(=O)N2CCc3ccccc3C2)cc1)c1nc2ccc(F)cc2s1`, the result in assay [1], in [2], in [3], in [4], in assay [5] and in assay [6] was inactive. The result in [7], in [8], in assay [9], in assay [10], in [11] and in assay [12] was inactive. Besides, the result in assay [13], in assay [14], in assay [15] and in assay [16] was inactive.
As to `CCN1CCN(c2ccc(S(=O)(=O)N3CCCCC3)cc2NC(=O)CC(C)c2ccccc2)CC1` (stereo not given), in [1], the activation is 140% (active). Besides, the result in [2], in assay [3], in assay [4], in [5], in assay [6] and in [7] was inactive. Moreover, the result in assay [8], in assay [9], in assay [10], in [11], in [12] and in assay [13] was inactive. The result in assay [14], in assay [15] and in [16] was inactive.
As for `CCCCN(CC)CCNc1c(N2CCN(C(=O)OCC)CC2)c(=O)c1=O`, the activation in assay [1] was 155% (active); in assay [10] it was 30.5% (active). Besides, the result in assay [2], in assay [3], in assay [4], in assay [5], in assay [6] and in assay [7] was inactive. The outcome in [8], in [9], in [11], in assay [12], in assay [13] and in assay [14] was inactive. Moreover, the result in assay [15] and in assay [16] was inactive.
Consider `COc1ccc(Cl)cc1C(=O)Nc1ccccc1N1CCN(C)CC1`, for which the activation in [1] is 120% (active); in assay [12], 16% (active). Moreover, the outcome in [2], in [3], in assay [4], in assay [5], in assay [6] and in [7] was inactive. The result in assay [8], in assay [9], in [10], in assay [11], in [13] and in [14] was inactive. Besides, the outcome in assay [15] and in assay [16] was inactive.
For `Cc1ccc(OCC(=O)N(C)CCc2ccccn2)cc1`, the activation in assay [1] was 133% (active); in assay [12], 45.5% (active). The outcome in assay [2], in assay [3], in assay [4], in [5], in [6] and in [7] was inactive. Moreover, the result in [8], in [9], in assay [10], in assay [11], in assay [13] and in assay [14] was inactive. Besides, the outcome in assay [15] and in assay [16] was inactive.
For the compound `COC(=O)c1ccc(N2CCN(C)CC2)c(NC(=O)c2cccs2)c1`, the activation in assay [1] is 138% (active); in [12], 52.7% (active); in assay [15], 15.6% (active). Also, the outcome in [2], in assay [3], in assay [4], in assay [5], in assay [6] and in assay [7] was inactive. The result in [8], in [9], in [10], in assay [11], in assay [13] and in assay [14] was inactive. In [16], the result was inactive.
Turning to `CCn1c(N2CCN(CC(=O)Nc3cccc(C)c3C)CC2)nc2ccccc21`, the activation in assay [1] was 120% (active); in assay [2] it was 57% (active); in [10] it was 56.5% (active); in assay [12], 23.9% (active). Moreover, the result in assay [3], in assay [4], in assay [5], in [6], in assay [7] and in assay [8] was inactive. Besides, the compound was classed as inactive in assay [9], in assay [11], in assay [13], in assay [14], in assay [15] and in assay [16].
As for `Cc1ccc(C(=O)NNC(=S)NC(=O)COc2ccccc2)cc1`, the results for the activation in assay [1] and in [12] were 171% (active) and 112% (active), respectively. Further, the result in assay [2], in [3], in assay [4], in assay [5], in assay [6] and in [7] was inactive. Also, the result in assay [8], in assay [9], in assay [10], in assay [11], in assay [13] and in assay [14] was inactive. In addition, the result in [15] and in [16] was inactive.
Regarding `CN1CCN(c2ccc(NC(=O)COc3cccc4ccccc34)cc2)CC1`, in assay [1], the activation was 135% (active). The outcome in [2], in assay [3], in [4], in assay [5], in assay [6] and in assay [7] was inactive. Further, the outcome in [8], in assay [9], in assay [10], in assay [11], in assay [12] and in [13] was inactive. Also, the result in assay [14], in assay [15] and in [16] was inactive.
`COc1ccc(C(CNCC(O)COc2c(C)ccc(C)c2C)N(C)C)cc1` (stereo not given): the result in assay [1], in [2], in assay [3], in assay [4], in [5] and in assay [6] was inactive. Besides, the result in [7], in assay [8], in assay [9], in assay [11], in assay [12] and in assay [13] was inactive. The outcome in [14], in assay [15] and in assay [16] was inactive. Besides, the activation in [10] was 79% (active).
`COC(=O)NCC(c1ccc2c(c1)OCO2)N1CCN(c2ccc(OC)cc2)CC1` (stereo not given): in assay [1], the activation is 85% (active). Moreover, the outcome in assay [2], in assay [3], in [4], in assay [5], in [6] and in assay [7] was inactive. Besides, the result in [8], in assay [9], in assay [10], in assay [11], in [12] and in [13] was inactive. Besides, the outcome in [14], in assay [15] and in [16] was inactive.
On to `O=C(N/N=C/c1ccco1)C1COc2ccccc2O1` (stereo not given), for which the activation in assay [1] is 80% (active); in assay [12], 27.3% (active). Further, the outcome in [2], in assay [3], in assay [4], in assay [5], in assay [6] and in assay [7] was inactive. Moreover, the outcome in assay [8], in [9], in [10], in assay [11], in [13] and in assay [14] was inactive. Besides, the result in assay [15] and in assay [16] was inactive.
Turning to `COc1ccc(-c2nc(CSCC(=O)NC3CCN(Cc4ccccc4)CC3)c(C)o2)cc1OC`, the activation was 107% (active) in assay [1], 99.5% (active) in [10] and 23.1% (active) in [12]. In addition, the outcome in assay [2], in assay [3], in assay [4], in assay [5], in assay [6] and in assay [7] was inactive. Further, the result in [8], in assay [9], in assay [11], in assay [13], in assay [14] and in assay [15] was inactive. The outcome in assay [16] was inactive.
On to `O=C(NC1CCN(Cc2ccccc2)CC1)C12CC3CC(CC(C3)C1)C2`, for which the activation in [1] was 166% (active); in [10] it was 54% (active); in [12], 61.6% (active). Moreover, the outcome in assay [2], in [3], in assay [4], in [5], in assay [6] and in [7] was inactive. The result in [8], in [9], in assay [11], in assay [13], in [14] and in assay [15] was inactive. Besides, the result in assay [16] was inactive.
